# Assay results as given in PubChem BioAssay (NCATS).
# Records with an inconclusive call do not appear. A call without a number means that no potency is given here. Values without a mark were called inactive. Active and inactive are the calls of the source. Calls follow the shape of the dose curve; as a rule, active = well fitted curve in the direction sought with a large enough effect; inconclusive = small, poorly fitted or top-dose-only effect, or another doubt; inactive = no such curve, though single readings can be large; an effect the other way counts as inactive or inconclusive.
# Key:
# MCC-13 = assay: qHTS assay to identify novel small-molecules to repurpose for Merkel cell carcinoma treatment (AID 1296009); details: MCC and control cell lines, CellTiter-Glo viability, 72 h; series mostly up to 46 µM; also: nearly all actives have a fitted effect of over 60% in size
# Procedure, shortened: (§1)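 Cell viability, measured as CellTiter-Glo luminescence, was normalized between DMSO and no-cell wells. The cells had been exposed to 8- or 11-point compound dilutions for 72 hr at 37 degree celsius.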
# MCC-26 = assay: as above; details: MCC and control cell lines, CellTiter-Glo viability, 72 h; series mostly up to 46 µM
# Procedure, shortened: as §1
# CASKI = assay: Primary qHTS to identify gynecologic anti-cancer compounds using libraries of approved drugs and bioactive compounds (AID 1345084); details: Gynecologic cancer cell panel viability, ATPlite luminescence, 48 h; series mostly up to 57.5 µM; also: nearly all actives have a fitted effect of over 55% in size
# Procedure, shortened: (§2)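 ATP-based viability (ATPlite), 1,000 cells/well, 16 h pre-incubation, 48 h compound at 37 C, 5% CO2, 15 min RT before read.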
# HeLa = assay: as above; details: Gynecologic cancer cell panel viability, ATPlite luminescence, 48 h; series mostly up to 57.5 µM
# Procedure, shortened: as §2
# JEG-3 = assay: as above; details: Gynecologic cancer cell panel viability, ATPlite luminescence, 48 h; series mostly up to 57.5 µM
# Procedure, shortened: as §2
# OV90 = assay: as above; details: Gynecologic cancer cell panel viability, ATPlite luminescence, 48 h; series mostly up to 57.5 µM
# Procedure, shortened: as §2
# SKOV3 = assay: as above; details: Gynecologic cancer cell panel viability, ATPlite luminescence, 48 h; series mostly up to 57.5 µM
# Procedure, shortened: as §2
# Tov-21-G = assay: as above; details: Gynecologic cancer cell panel viability, ATPlite luminescence, 48 h; series mostly up to 57.5 µM
# Procedure, shortened: as §2
# Tov112D = assay: as above; details: Gynecologic cancer cell panel viability, ATPlite luminescence, 48 h; series mostly up to 57.5 µM
# Procedure, shortened: as §2
# MKL-1 = assay: qHTS assay to identify novel small-molecules to repurpose for Merkel cell carcinoma treatment (AID 1296009); details: MCC and control cell lines, CellTiter-Glo viability, 72 h; series mostly up to 46 µM; also: nearly all actives have a fitted effect of over 60% in size
# Procedure, shortened: as §1
# MKL-2 = assay: as above; details: MCC and control cell lines, CellTiter-Glo viability, 72 h; series mostly up to 46 µM
# Procedure, shortened: as §1
# NIH3T3 = assay: as above; details: MCC and control cell lines, CellTiter-Glo viability, 72 h; series mostly up to 44.8 µM
# Procedure, shortened: as §1
# UISO = assay: as above; details: MCC and control cell lines, CellTiter-Glo viability, 72 h; series mostly up to 46 µM
# Procedure, shortened: as §1
# WaGa = assay: as above; details: MCC and control cell lines, CellTiter-Glo viability, 72 h; series mostly up to 46 µM
# Procedure, shortened: as §1
# C33A = assay: Primary qHTS to identify gynecologic anti-cancer compounds using libraries of approved drugs and bioactive compounds (AID 1345084); details: Gynecologic cancer cell panel viability, ATPlite luminescence, 48 h; series mostly up to 57.5 µM; also: nearly all actives have a fitted effect of over 55% in size
# Procedure, shortened: as §2
# CAOV3 = assay: as above; details: Gynecologic cancer cell panel viability, ATPlite luminescence, 48 h; series mostly up to 57.5 µM
# Procedure, shortened: as §2
# Es-2 = assay: as above; details: Gynecologic cancer cell panel viability, ATPlite luminescence, 48 h; series mostly up to 57.5 µM
# Procedure, shortened: as §2
# Hek293T = assay: as above; details: Gynecologic cancer cell panel viability, ATPlite luminescence, 48 h, control line for the selectivity index; series mostly up to 57.5 µM
# Procedure, shortened: as §2
# PA-1 = assay: as above; details: Gynecologic cancer cell panel viability, ATPlite luminescence, 48 h; series mostly up to 57.5 µM
# Procedure, shortened: as §2
# [1] = Drug repurposing screens with cells derived from glioblastoma tumor samples (AID 1345199); details: GBM patient neurospheres viability, ATP luminescence, 48 h; also: nearly all actives have a fitted effect of over 40% in size
# Procedure, shortened: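 Primary testing used CD133+ neurospheres from four GBM patients, seven concentrations, 48 h exposure and ATP-based viability; confirmation added three slower-growing patient lines.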
# [2] = at 45.9 µM (top of the series), tumour line B
# [3] = at 46.1 µM (top of the series), tumour line C
# Potency is read from the fitted curve at half-maximal effect.
compound,measurement,setting,value
Cc1cc(-c2ncc(CC(=O)Nc3ccc(-c4cnccn4)cn3)cc2C)ccn1,Potency,MCC-13,inactive
same,Potency,MCC-26,inactive
same,Potency,CASKI,inactive
same,Potency,HeLa,inactive
same,Potency,JEG-3,inactive
same,Potency,OV90,inactive
same,Potency,SKOV3,39.8 µM (active)
same,Potency,Tov-21-G,inactive
same,Potency,Tov112D,inactive
Cc1nc2c([nH]1)CCN(C(=O)c1ccc(NC(=O)c3ccccc3-c3ccccc3)cc1)c1ccccc1-2,Potency,MCC-13,inactive
same,Potency,MKL-1,inactive
same,Potency,MKL-2,inactive
same,Potency,NIH3T3,inactive
same,Potency,UISO,inactive
same,Potency,WaGa,inactive
same,Potency,C33A,inactive
same,Potency,CAOV3,inactive
same,Potency,CASKI,inactive
same,Potency,Es-2,inactive
same,Potency,HeLa,inactive
same,Potency,Hek293T,inactive
same,Potency,JEG-3,inactive
same,Potency,OV90,inactive
same,Potency,PA-1,inactive
same,Potency,SKOV3,inactive
same,Potency,Tov-21-G,inactive
same,Potency,Tov112D,inactive
COc1ccc(-c2cc(=O)c3c(O)cc(O[C@@H]4O[C@H](CO[C@@H]5O[C@@H](C)[C@H](O)[C@@H](O)[C@@H]5O)[C@@H](O)[C@H](O)[C@@H]4O)cc3o2)cc1O,Potency,MCC-13,inactive
same,Potency,MKL-1,inactive
same,Potency,MKL-2,inactive
same,Potency,NIH3T3,inactive
same,Potency,UISO,inactive
same,Potency,WaGa,inactive
CON(C)C(=O)N1N=C(c2cc(F)ccc2F)S[C@]1(CCCN)c1ccccc1,Potency,MCC-13,9.3 nM (active)
same,Potency,MKL-1,inactive
same,Potency,MKL-2,inactive
same,Potency,UISO,inactive
same,Potency,WaGa,inactive
OC1CCC(Nc2ncc3nc(Nc4c(F)cc(F)cc4F)n([C@@H]4CCOC4)c3n2)CC1 (stereo partly specified),Potency,MCC-13,inactive
same,Potency,MKL-1,inactive
same,Potency,MKL-2,inactive
same,Potency,NIH3T3,inactive
same,Potency,UISO,inactive
same,Potency,WaGa,inactive
CN(C)CCOc1ccc(C(=C(CCCl)c2ccccc2)c2ccccc2)cc1,Potency,MCC-13,inactive
same,Potency,MKL-1,inactive
same,Potency,MKL-2,inactive
same,Potency,NIH3T3,inactive
same,Potency,UISO,inactive
same,Potency,WaGa,inactive
CS(=O)(=O)c1ccc(C2=C(c3ccccc3)C(=O)OC2)cc1,Potency,MCC-13,inactive
same,Potency,MKL-1,inactive
same,Potency,MKL-2,inactive
same,Potency,NIH3T3,inactive
same,Potency,UISO,inactive
same,Potency,WaGa,inactive
same,Potency,C33A,inactive
same,Potency,CAOV3,inactive
same,Potency,CASKI,inactive
same,Potency,Es-2,inactive
same,Potency,HeLa,inactive
same,Potency,Hek293T,inactive
same,Potency,JEG-3,inactive
same,Potency,OV90,inactive
same,Potency,PA-1,inactive
same,Potency,Tov-21-G,inactive
same,Potency,Tov112D,inactive
same,"activity, negative = cell killing",[1]; [2],-11.3%
same,"activity, negative = cell killing",[1]; [3],-14.3%
Oc1cc(O)cc(C=Cc2ccc(O)c(O)c2)c1,Potency,MCC-13,inactive
same,Potency,MCC-26,inactive
same,Potency,WaGa,18.7 µM (active)
Cc1ccccc1-n1c(Cn2nc(-c3cccc(O)c3)c3c(N)ncnc32)nc2cccc(C)c2c1=O,Potency,MCC-13,18700 nM (active)
same,Potency,MKL-1,1.05 µM (active)
same,Potency,MKL-2,10.5 µM (active)
same,Potency,NIH3T3,inactive
same,Potency,UISO,10.5 µM (active)
same,Potency,WaGa,0.118 µM (active)
same,Potency,C33A,inactive
same,Potency,CAOV3,inactive
same,Potency,CASKI,inactive
same,Potency,Es-2,inactive
same,Potency,HeLa,inactive
same,Potency,Hek293T,inactive
same,Potency,JEG-3,inactive
same,Potency,OV90,inactive
same,Potency,PA-1,inactive
same,Potency,SKOV3,inactive
same,Potency,Tov-21-G,inactive
same,Potency,Tov112D,inactive
Cc1nc(C(=O)NCC(=O)O)c(O)c2ccc(Oc3ccccc3)cc12,Potency,MCC-13,inactive
same,Potency,MKL-1,inactive
same,Potency,MKL-2,inactive
same,Potency,UISO,inactive
same,Potency,WaGa,inactive
same,Potency,C33A,inactive
same,Potency,CASKI,inactive
same,Potency,Es-2,inactive
same,Potency,HeLa,inactive
same,Potency,Hek293T,inactive
same,Potency,JEG-3,inactive
same,Potency,OV90,inactive
same,Potency,PA-1,inactive
same,Potency,Tov-21-G,inactive
same,Potency,Tov112D,inactive
C[C@@H](NC(=O)c1ncnc(N)c1Cl)c1ncc(C(=O)Nc2cc(C(F)(F)F)c(Cl)cn2)s1,Potency,MCC-13,inactive
same,Potency,MKL-1,inactive
same,Potency,MKL-2,inactive
same,Potency,UISO,inactive
same,Potency,WaGa,inactive
same,Potency,C33A,inactive
same,Potency,CAOV3,inactive
same,Potency,CASKI,inactive
same,Potency,Es-2,inactive
same,Potency,HeLa,inactive
same,Potency,Hek293T,inactive
same,Potency,JEG-3,inactive
same,Potency,OV90,10 µM (active)
same,Potency,PA-1,inactive
same,Potency,Tov112D,inactive
CC(C)CN(C[C@@H](O)[C@H](Cc1ccccc1)NC(=O)O[C@H]1CO[C@H]2OCC[C@H]21)S(=O)(=O)c1ccc(N)cc1,Potency,MCC-13,inactive
same,Potency,MCC-26,inactive
same,Potency,NIH3T3,inactive
same,Potency,UISO,inactive
same,"activity, negative = cell killing",[1]; [2],-11.9%
same,"activity, negative = cell killing","[1]; at 45.9 µM (top of the series), tumour line D",-22.5%
same,"activity, negative = cell killing",[1]; [3],-17%
same,Potency,[1]; tumour line A,17.8 µM (active)
CC(C)(C)c1[nH]cnc1C=c1[nH]c(=O)c(=Cc2ccccc2)[nH]c1=O,Potency,MCC-13,7.6 nM (active)
same,Potency,MKL-1,inactive
same,Potency,MKL-2,0.0605 µM (active)
same,Potency,UISO,0.0121 µM (active)
CCN1C[C@H](C)n2c(c(O)c3c(=O)n(Cc4ccc(F)c(Cl)c4)nc(C(=O)NC)c32)C1=O,Potency,MCC-13,inactive
same,Potency,MKL-1,inactive
same,Potency,MKL-2,inactive
same,Potency,UISO,inactive
same,Potency,WaGa,inactive
same,Potency,C33A,inactive
same,Potency,CAOV3,inactive
same,Potency,CASKI,inactive
same,Potency,Es-2,inactive
same,Potency,HeLa,inactive
same,Potency,Hek293T,inactive
same,Potency,JEG-3,inactive
same,Potency,OV90,inactive
same,Potency,PA-1,inactive
same,Potency,SKOV3,inactive
same,Potency,Tov-21-G,inactive
same,Potency,Tov112D,inactive
COc1ccc(CCC(=O)Nc2nc3ccc(Cl)cc3s2)cc1OC,Potency,MCC-13,inactive
same,Potency,MKL-1,inactive
same,Potency,MKL-2,inactive
same,Potency,NIH3T3,inactive
same,Potency,UISO,inactive
same,Potency,WaGa,inactive
same,Potency,C33A,inactive
same,Potency,CASKI,inactive
same,Potency,Es-2,inactive
same,Potency,HeLa,inactive
same,Potency,Hek293T,inactive
same,Potency,JEG-3,inactive
same,Potency,OV90,inactive
same,Potency,PA-1,inactive
same,Potency,SKOV3,inactive
same,Potency,Tov-21-G,inactive
same,Potency,Tov112D,inactive
